Compounds with a hit are over-represented: about 7.7% of the library has one in this group of screens.
TbPYK inhibitor: inhibitors of Trypanosoma brucei pyruvate kinase; Q57TT1; TbPYK enzyme, Kinase-Glo Plus ATP luminescence, 45 min; Potency, µM (series often up to 76.8 µM), for the others: at the highest dose activity, negative = inhibition, usual class: inhibitors; actives 0.12% (n = 410,000); AID 624173; further: potency means the concentration at half of the fitted maximal effect; nearly all actives have a fitted effect of over 50% in size
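T. brucei PYK with substrate was exposed to pin-transferred compounds across a concentration series, then started with 130 uM ADP (final). After 45 min at room temperature, Kinase-Glo Plus luminescence was read, normalized and curve-fitted.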
HCMV inh: human cytomegalovirus inhibition | HFF cells, HCMV-luciferase reporter, 72 h; stronger effect = lower value | activity change, negative = inhibition, % at 57.5 µM | actives 4.5% (n = 410,000) | AID 1259415; in the data active means activity change below about -60%; inconclusive means no clear call, values can overlap the other calls; inactive means above about -39%
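After 16 h attachment at 37C, HFF cells received test compound and HCMV-luciferase (1 PFU/cell); reporter luminescence read 72 h later, data normalized against buffer-only and known inhibitor Salinomycin.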
FBPA Giardia inh: Giardia lamblia aldolase inhibition; A8B2U2; purified Giardia FBPA; Potency, µM (highest dose often 59.6 µM), without a hit: at the top dose activity, negative = inhibition, actives largely listed as inhibitors; actives 0.71% (n = 290,000); further: potency means the concentration at half of the fitted maximal effect; nearly all actives have a fitted effect of over 55% in size
Target sequence (A8B2U2 whole entry, looked up): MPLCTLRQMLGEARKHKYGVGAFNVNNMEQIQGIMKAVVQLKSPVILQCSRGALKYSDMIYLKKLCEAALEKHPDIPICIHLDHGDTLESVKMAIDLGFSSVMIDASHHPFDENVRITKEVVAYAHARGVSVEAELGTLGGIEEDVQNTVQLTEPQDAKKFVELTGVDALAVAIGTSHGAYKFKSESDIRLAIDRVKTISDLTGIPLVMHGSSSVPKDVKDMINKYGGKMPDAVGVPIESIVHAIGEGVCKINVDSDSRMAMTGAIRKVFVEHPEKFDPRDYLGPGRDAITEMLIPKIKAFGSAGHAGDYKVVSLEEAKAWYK
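Giardia FBPA (40 nM reagent) was preincubated 10 min at RT with compound (up to 57.5 uM final), then substrate plus GAPDH/TPI/NAD/arsenate coupling system with diaphorase/resazurin was added; resorufin fluorescence (525/598 nm) was read after 20 min.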
FMDV antiviral: antivirals against foot and mouth disease virus; FMDV antiviral cell-based qHTS; Potency, µM (doses to about 57.9 µM), inactives show top-dose activity change, negative = inhibition, actives largely listed as inhibitors; actives 1.2% (n = 410,000); AID 1159524; calls by dose curve; tested in HEK293T cells; further: read-out not given here; potency means the concentration at half of the fitted maximal effect; nearly all actives have a fitted effect of over 45% in size
Sm TGR block: inhibitors of Schistosoma mansoni thioredoxin glutathione reductase | Potency, µM (series often up to 114 µM), for the others: at the top dose activity change, negative = inhibition, hits mostly inhibitors | actives 3% (n = 360,000) | purified TGR, DTNB reduction, TNB absorbance 405 nm | AID 485364; further: potency means the concentration at half of the fitted maximal effect; nearly all actives have a fitted effect of over 60% in size
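First, TGR (20 nM dispensed) and NADPH were mixed with compound. Second, a 15 min room-temperature incubation followed. Third, further NADPH and then DTNB were added to start the reaction. Finally, TNB absorbance was monitored kinetically.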
RE007 growth inh: less growth of the S. pombe RE007 Vpr strain | S. pombe RE007 Vpr strain, BacTiter-Glo ATP luminescence, 24 h | Potency, µM (series often up to 92.2 µM), without a hit: at the highest dose activity change, negative = less growth, actives largely listed as inhibitors | actives 0.21% (n = 360,000); active means well fitted falling curve with a large enough effect; inconclusive means small, poorly fitted or top-dose-only effect; inactive means no such curve, though single readings can be large or run the other way; further: potency means the concentration at half of the fitted maximal effect; nearly all actives have a fitted effect of over 50% in size
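Fission yeast RE007 carrying one integrated HIV-1 vpr copy, seeded at OD 0.01 in PMG+AL medium with 23 nL pinned compound. Grown 24 h at 30 degrees; viability read by BacTiter-Glo luminescence after 5 min.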
* marks the source's active call; other numbers are inactive results; ? = inconclusive; . = no result given; [ ] = another dose, or the depositor's remark. Unless noted, the call rests on the fitted dose curve; in most records, active means well fitted curve in the direction sought with a large enough effect; inconclusive means small, poorly fitted or top-dose-only effect, or another doubt; inactive means no such curve, though single readings can be large; an effect the other way counts as inactive or inconclusive. On the % scale 0 is the no-effect control and ±100 the full control effect.

SMILES	TbPYK inhibitor	HCMV inh	FBPA Giardia inh	FMDV antiviral	Sm TGR block	RE007 growth inh
COCC(=O)O[C@]1(CCN(C)CCCc2nc3ccccc3[nH]2)CCc2cc(F)ccc2[C@@H]1C(C)C	4.1%	-97.9*	?	?	-22.4%	2.3%[18.4 µM]
Cc1ccc2nc3c(c(Nc4ccccc4)c2c1)CCC3	-0.3%	?	-2.9%	?	0.3%	0.1%
O=C(CCSCc1ccccc1Cl)N1CCN(c2ccc(F)cc2)CC1	-2.3%	-63.8*	.	3.1%	10.3%	.
COc1ccc(CC(=O)NNC(=O)CCC(=O)Nc2cc(C)ccc2C)cc1	0.6%	-103.6*	2.4%	-9.3%	.	-14.9%
CCC1S/C(=N/N=C/c2ccco2)N(Cc2ccc(F)cc2)C1=O (stereo unspecified)	-2.3%	5.5	-3.6%	-15.9%	?	-3.7%
c1ccc(Sc2ncnc3ccccc23)cc1	2.2%	-73.8*	-0.3%	9.0%	?	-21.6%
CCn1cc(S(=O)(=O)c2ccc(C)cc2C)c(=O)c2cc(F)c(N3CCCCC3)cc21	-5.7%	-10.6	.	-15.1%	3.1%	.
CCOc1ccc2nc(NC(=O)c3nc(SC(C)C)ncc3Cl)sc2c1	3.3%	-17.3	.	-18.0%	1.5%	.
O=C(NCc1cccnc1)C1c2ccccc2C(=O)N1Cc1ccco1 (stereo unspecified)	-2.8%	11.5	-0.9%	32.4%	35.5µM*	9.2%
CCOC(=O)c1ccc(Nc2ncnc3c2cnn3C)cc1	-0.9%	-39.6	3.3%	.	3.1%	-2.3%
Cc1cccc(NC(=O)Cn2c(SCC(=O)NCc3ccccc3)nc3ccccc32)c1C	4.7%	4.8	.	-7.0%	-20.4%	.
O=c1[nH]c2cc3c(cc2cc1CN(Cc1cccs1)Cc1nnnn1Cc1ccco1)OCCO3	-2.1%	-7.0	?	-21.4%	11.2µM*	0.1%
COc1ccc(C(NC(=O)/C=C/c2ccco2)c2ccc(OC)cc2)cc1	-17.3%	-3.5	-4.3%	17.8%	10µM*	8.8%
C#CC[N+](CC)(CC)CC#Cc1ccccc1	3.4%	20.0	1.2%	-15.6%	-2.2%	0.0%
CCSc1nc2ccccc2n1C(=O)/C=C\c1ccc(OC)c(OC)c1	9.1%	-97.9*	-3.6%	12.6µM*	-11.7%	0.2%
COc1ccc(-c2nn(-c3ccccc3)cc2/C=N/NS(=O)(=O)c2ccccc2)cc1	5.4%	90.3	-5.0%	35.7%	-9.9%	-0.9%
COc1ccc(C(=O)N/N=C(\C)c2cccc(NC(=O)c3ccc(F)cc3)c2)c(OC)c1	-4.7%	-60.6*	.	22.8%	-10.9%	0.5%
Cn1cc(/C=C/c2cc[n+](C)cc2)c2cc(Cl)ccc21	-8.4%	-101.5*	-8.9%	-16.4%	-4.4%	?
COc1ccc(OCC(=O)Nc2ccccc2C(=O)OCc2cc(=O)n3nc(C)sc3n2)cc1	3.7%	-22.1	.	20µM*	4.8%	.
COc1cc(N)c(Cl)cc1C(=O)OCC(=O)NCC1CCCCC1	2.8%	-66.4*	.	-18.1%	.	9.8%
Cc1ccc(NC(=O)Cn2nc(-c3ccco3)ccc2=O)cc1Cl	-5.3%	42.4	-2.7%	16.5%	6.31µM*	4.9%
COc1ccc(CCN2CCCC(CN(C)Cc3cc(Cl)c(O)c(OC)c3)C2)cc1 (stereo unspecified)	2.0%	22.7	?	9.9%	50.1µM*	-9.6%
CCCOC(=O)CSc1ncnc2sc3c(c12)CCC(C)C3 (stereo unspecified)	0.5%	-29.7	.	54.5%	4.4%	.
COc1ccc(OC)c(C2Nc3c(Cl)ccc(C(=O)O)c3C3C=CCC32)c1 (stereo unspecified)	-22.2%	-20.9	?	-12.0%	1.58µM*	-11.6%
COc1ccc(CN2CCN(Cc3ccc4cc(F)ccc4n3)CC2CCO)c(C)c1C (stereo unspecified)	0.1%	7.2	-17.7%	-17.0%	22.4µM*	-3.6%
SMILES	TbPYK inhibitor	HCMV inh	FBPA Giardia inh	FMDV antiviral	Sm TGR block	RE007 growth inh
COc1cccc(NC(=O)CC2C(=O)OCCN2Cc2ccccc2)c1 (stereo unspecified)	1.5%	9.7	.	?	-35.8%	.
COc1ccc2cc(C(=O)NCCc3ccccc3)[nH]c2c1	0.4%	-6.6	-1.9%	39.7%	-18.2%	7.5%
CCN=C1NC(c2ccccc2C(F)(F)F)C(C(=O)OC)=C(C)N1C (stereo unspecified)	.	60.5	.	.	.	.
CCOC(=O)c1cnc(-n2nc(C)cc2C)nc1Nc1ccc(OC)cc1	0.2%	-32.3	11.2%	13.4%	-3.9%	10.2%
O=S(=O)(NCc1nc2cccnc2n1Cc1ccc(F)cc1)c1ccc(Cl)s1	-7.8%	?	.	43.6%	0.3%	.
COc1cc(C2c3cc4c(cc3OC(N3CCCC3)C2C)OCO4)cc(OC)c1O (stereo unspecified)	-9.9%	12.9	.	2.0%	.	0.8%
Cc1ccccc1-c1nc(CS(=O)(=O)CC(=O)N2CCOCC2)c(C)o1	5.6%	-15.4	7.8%	-10.5%	15.8µM*	-6.0%
O=C1CCC[C@H]2[C@@H](Cc3ccccc3)[C@@H](NS(=O)(=O)c3ccc(-c4ccccc4)cc3)CC[C@]23CCCN13	.	-32.8	.	.	.	.
CC1CCN(c2nc(-c3cccnc3)nc3scc(-c4ccccc4)c23)CC1	-8.2%	34.7	7.1%	-4.2%	4.7%	1.0%
CCN1CCOC(=O)C1CC(=O)Nc1cc(Cl)ccc1OC (stereo unspecified)	-7.5%	19.0	.	-0.1%	14.1µM*	.
CC(=O)Nc1ccc(CNc2nc3cc(-c4ccsc4)sc3c(=O)n2C)cc1	-4.6%	-65.7*	.	0.0%	.	6.6%[18.4 µM]
COC(=O)c1cccc(-c2ccc(C(c3c(C)[nH][nH]c3=O)c3c(C)[nH][nH]c3=O)o2)c1	-10.9%	-12.8	14.1µM*	?	14.1µM*	-5.9%
Clc1ccc2nc(-c3cccc(SC4CCCCC4)c3)c(NCc3ccccc3)n2c1	-2.0%	-12.4	.	-30.8%	-6.6%	-18.0%
Nc1nc(SCc2ccc(F)cc2)ns1	-6.2%	-74.3*	-5.2%	34.8%	5.0%	8.9%
Cc1ccc2oc(=O)c3cnn(CC(=O)Nc4ccc(Br)cc4C)c3c2c1	3.7%	8.2	.	-6.5%	-0.3%	.
Cc1ccc(Nc2nc(-c3ccc(F)cc3)cs2)nc1	5.2%	106.9	-18.0%	52.9%	41.4%	-18.6%
CCOC(=O)Nc1sc2c(c1C(N)=O)CCC(C)C2 (stereo unspecified)	-1.9%	1.7	1.7%	3.3%	-5.9%	-4.9%
O=C(c1ccco1)N1CCN(c2ncnc3scc(-c4ccccc4)c23)CC1	-1.2%	-22.5	-0.6%	?	0.0%	-12.6%
COc1cc(C(C)=NNC(=O)c2ccncc2)ccc1O	5.3%	-100.9*	.	4.4%	.	-2.5%
CCn1c(Cc2c(C)[nH]c3ccccc23)nnc1SCC(=O)NCc1ccccc1	-12.7%	16.4	3.3%	-8.2%	?	2.2%
COc1cccc(-c2ccnc(-n3ncc(C(=O)NCC4(N5CCCCC5)CCCC4)c3C)n2)c1	.	.	.	-5.9%	.	.
COC(=O)c1sc2nc(CN3CCN(c4ccc(OC)cc4)CC3)[nH]c(=O)c2c1C	-3.9%	-79.9*	-15.1%	-2.9%	-7.3%	8.3%

High-throughput results as filed in PubChem BioAssay.
